# Laboratory results taken from PubChem BioAssay AID2283312 (EPA ToxCast).
# Inconclusive results are not listed. The source made the active and inactive calls. Rule for the calls: active = hit-call score of the fitted dose curve at least 0.9, where 1 is the maximum; inconclusive = response in the unintended direction; inactive = score below 0.9.
# Target: rat Vasoactive Intestinal Peptide Receptor (VIP), Non-selective Binding, Vipr1 (gene 24875) (UniProt P30083)
# Experiment: NVS_GPCR_rVIP_NonSelective: NovaScreen (NVS) G Protein-Coupled Receptor Assay for rat Vasoactive Intestinal Peptide Receptor (VIP), Non-selective Binding
# Protocol: NVS_GPCR_rVIP_NonSelective is a biochemical, single-readout assay that uses extracted gene-proteins from Rat forebrain membranes in a tissue-based cell-free assay. Measurements were taken 1 hour after chemical dosing in a 96-well plate.NVS_GPCR_rVIP_NonSelective is one of one assay component(s) measured or calculated from the NVS_GPCR_rVIP_NonSelective assay. It is designed to make measurements of radioligand binding, a form of binding reporter, as detected with scintillation counting signals by Filter-based radiodetection technology.Data from the assay component NVS_GPCR_rVIP_NonSelective was analyzed into 1 assay endpoint. This assay endpoint, NVS_GPCR_rVIP_NonSelective, was analyzed in the positive analysis fitting direction relative to DMSO as the negative control and baseline of activity. Using a type of binding reporter, loss-of-signal activity can be used to understand changes in the binding as they relate to the gene Vipr1. Furthermore, this assay endpoint can be referred to as a primary readout, because the performed assay has only produced 1 assay endpoint. To generalize the intended target to other relatable targets, this assay endpoint is annotated to the gpcr intended target family, where the subfamily is secretin receptor.
# Binding assays used specific radioligands (tritiated, iodinated) with non-radioactive competitive displacement ligands in agonist or antagonist protocols (as indicated) and various reference compounds and inhibitors to titrate specific binding to receptors and transporters. Most enzyme assays (CYPs, kinases, phosphatases, proteases, HDACs) used recombinant protein and specific substrates (fluorescence mostly, some colorimetric and radioactive) and inhibitors, followed by a biochemical separation of substrate and product. All assays for the biochemical HTS were initially run in duplicate at a single concentration (10 uM for CYP450 assays and 25 uM for all others). Assay-chemical combinations meeting a pre-defined threshold (e.g., 30% inhibition and other criteria defined below) were then run in singleton concentration-response format with maximum concentration of 20 uM for CYPs and 50 uM for all others. Each assay was run with positive and negative controls, and concurrent controls on every plate. The follow-up (secondary) screen tested active chemical-pairs in concentration series, as well as a few additional assays not tested in the primary screen, some selected negative inactives, and several cases re-run in the concentration series for confirmatory purposes.
# Sequence of rat Vasoactive Intestinal Peptide Receptor (VIP), Non-selective Binding, Vipr1 (gene 24875) (P30083 whole entry, looked up): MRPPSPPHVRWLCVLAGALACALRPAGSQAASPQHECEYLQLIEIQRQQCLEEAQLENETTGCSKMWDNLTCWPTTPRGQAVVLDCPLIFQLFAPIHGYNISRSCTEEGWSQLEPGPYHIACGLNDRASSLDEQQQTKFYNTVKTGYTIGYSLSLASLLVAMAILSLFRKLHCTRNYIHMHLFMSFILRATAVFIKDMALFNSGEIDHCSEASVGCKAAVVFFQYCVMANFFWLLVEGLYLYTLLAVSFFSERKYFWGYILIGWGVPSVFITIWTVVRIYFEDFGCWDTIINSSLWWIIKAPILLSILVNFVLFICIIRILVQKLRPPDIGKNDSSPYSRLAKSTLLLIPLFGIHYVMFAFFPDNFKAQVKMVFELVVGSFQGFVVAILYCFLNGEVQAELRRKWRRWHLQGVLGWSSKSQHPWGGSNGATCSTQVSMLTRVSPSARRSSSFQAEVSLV
Structure (SMILES),outcome,AC50
COP(=S)(OC)Oc1nc(Cl)c(Cl)cc1Cl,inactive,–
Nc1c(Cl)c(F)nc(OCC(=O)O)c1Cl,inactive,–
CC(C)N1C(=O)N(c2ccccc2)CSC1=NC(C)(C)C,inactive,–
Oc1ccccc1-c1ccccc1,inactive,–
CCC[CH2][Sn]([Cl])([CH2]CCC)[CH2]CCC,–,7.97 µM (active)
CC(=O)[O][Hg][c]1ccccc1,inactive,–
C=C(C)C(=O)[O][Sn]([CH2]CCC)([CH2]CCC)[CH2]CCC,–,14.9 µM (active)
CC[C@H](C)[C@H]1O[C@]2(C=C[C@@H]1C)C[C@@H]1C[C@@H](C/C=C(\C)[C@@H](O[C@H]3C[C@H](OC)[C@@H](O[C@H]4C[C@H](OC)[C@@H](NC)[C@H](C)O4)[C@H](C)O3)[C@@H](C)/C=C/C=C3\CO[C@@H]4[C@H](O)C(C)=C[C@@H](C(=O)O1)[C@]34O)O2,inactive,–
CCOP(=O)(OCC)Oc1nc(Cl)c(Cl)cc1Cl,inactive,–
Cc1ccc(-c2c(Cl)nc(C#N)n2S(=O)(=O)N(C)C)cc1,inactive,–
